# Screens (PubChem BioAssay)
# PLC-gamma1 inh: PLC-gamma1 enzyme inhibitors, primary screen, biochemical, fluorescence, purified enzyme; 1-phosphatidylinositol 4,5-bisphosphate phosphodiesterase gamma-1 (Homo sapiens), P19174; fluorogenic substrate; inhibition, % at 12.2 µM; hit rate 0.84% among 370,000; in the data active = inhibition above about 9.5%
# ADAM10 inh: human ADAM10 inhibitors, primary screen, biochemical, QFRET, HTS | inhibition, % at 7 µM | AID 720582, 2013 | Disintegrin and metalloproteinase domain-containing protein 10 (Homo sapiens), O14672 | recombinant ADAM10, EDANS/DABCYL FRET peptide cleavage, 3 h | hit rate 0.62% among 370,000;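 active = inhibition above a per-campaign cutoff equal to the mean of compounds falling between control-based bounds plus 3 SD, cut at about 20% in these data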;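 also: 0% = DMSO wells while the 100% control is not disclosed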
# proKLK7 act: proKLK7 zymogen activators, primary screen, biochemical, fluorescence intensity. hit rate 0.9% among 370,000. Kallikrein-7 (Homo sapiens), P49862. activation, % at 7 µM. purified proKLK7, EDANS-DABCYL substrate fluorescence; 100% is mature enzyme control, 0% vehicle. AID 652039, 2013;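 active = activation above the mean of all tested compounds plus 3 SD, computed per campaign excluding outliers beyond control limits, cut at about 13% in these data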
# PLC-beta3 inh: human PLC-beta3 inhibitors, primary screen, biochemical, fluorescence; Purified PLC-beta3, fluorogenic substrate; hit rate 0.18% among 370,000; 1-phosphatidylinositol 4,5-bisphosphate phosphodiesterase beta-3 (Homo sapiens), Q01970; AID 720704, 2013; inhibition, % at 12.2 µM; in the data active = inhibition above about 11%;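 also: 0% = median of compound wells on plate and 100% = full blocker control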
# ADAM17 inh: ADAM17 inhibitors, primary screen, biochemical, QFRET; Disintegrin and metalloproteinase domain-containing protein 17 (Homo sapiens), P78536; recombinant ADAM17, EDANS/DABCYL FRET peptide cleavage; inhibition, % at 6.95 µM; hit rate 0.83% among 370,000;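 active = inhibition above the mean of compounds lying between control limits plus 3 SD, set per campaign, cut at about 8.5% in these data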;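 also: 0% = DMSO-only wells as the low control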
# ADAM10 confirm: human ADAM10 inhibitors, confirmation, biochemical, QFRET, triplicate. shares compounds with ADAM10 inh. ADAM10 QFRET peptide cleavage, EDANS fluorescence. inhibition, % at 6.95 µM. hit rate 1% among 2,100;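 active = inhibition above about 20% chosen separately for each screening run, limit read from the data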;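 also: 0% = DMSO wells and 100% = marimastat wells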
# ADAM17 ctr: ADAM17 inhibitors, counter-screen for ADAM10 exosite inhibitor project, biochemical, QFRET, high throughput. shares compounds with ADAM10 inh. ADAM17 QFRET peptide cleavage, EDANS fluorescence. inhibition, % at 6.95 µM. hit rate 0.5% among 2,100;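 active = mean triplicate inhibition above the solvent-only control wells' mean plus 3 SD, cut at about 12% in these data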;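 also: 0% = DMSO wells and 100% = marimastat wells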
# Starred values were filed as active, the others as inactive; nt = no result shown. An excerpt weighted towards active compounds, which were near 2.9% of everything screened.
SMILES,PLC-gamma1 inh,ADAM10 inh,proKLK7 act,PLC-beta3 inh,ADAM17 inh,ADAM10 confirm,ADAM17 ctr
O=C(C(=Cc1ccccc1)c1ccccc1)c1ccccc1,3,16,0,3,3,nt,nt
Cn1cc(Cc2ccc(C(=O)N3CCOCC3)cn2)c2ccccc21,-6,-14,3,-7,-6,nt,nt
Cc1ccc(Sc2ncccc2COC(=O)Nc2ccccc2)cc1,2,22*,1,2,8,6,3
CC(=O)c1ccc(S(=O)(=O)Nc2ccc(-n3c(C)nc4ccccc4c3=O)cc2)cc1,1,0,-1,-2,-1,nt,nt
CCOP(=O)(OCC)C(NC(=O)Nc1ccc(Cl)c(Cl)c1)c1ccccc1 (stereo not given),5,22*,0,0,8,0,1
Cc1ccc(S(=O)(=O)N(C)C[C@@H]2OCCCC[C@H](C)Oc3ccc(NC(=O)Nc4ccc(F)cc4)cc3C(=O)N([C@H](C)CO)C[C@H]2C)cc1,-1,23*,0,2,8,7,3
C=C(C)COc1ccc(-c2[nH]ncc2Oc2cccc(OC)c2)c(O)c1,1,27*,0,6,8,15,5
Cc1cccc(OCC(=O)NNC(=O)c2cc3ccccc3oc2=O)c1,1,23*,0,-1,7,23*,13*
C[C@@H]1CN([C@@H](C)CO)S(=O)(=O)c2ccc(Br)cc2O[C@H]1CN(C)C(=O)Nc1ccc(C(F)(F)F)cc1,0,21*,0,-1,8,4,1
COc1ccc(S[C@]2(C(=O)NC(C)C)CC(=O)N[C@@H]2c2ccc(OC)cc2)cc1,1,-4,0,-3,-2,nt,nt
O=C(Nc1ccc(S(=O)(=O)NCCc2ccccc2)cc1)c1ccc(Br)o1,-1,21*,-1,-4,6,2,1
O=C(N[C@@H]1CCC(=O)N(CC[C@H](Oc2ccccc2)c2ccccc2)CC1)OCc1ccccc1,0,20*,0,7,3,5,2
CCCc1ccc(Oc2cn[nH]c2-c2ccc(O)c(C)c2O)cc1,1,32*,0,-5,14*,11,4
Cc1ccc(NC(=O)c2ccc(CSc3nccc(C)n3)cc2)cc1,-2,22*,0,1,-2,3,0
CCCC1=Nc2cc(C(=O)NCCCOC(C)C)ccc2Sc2ccccc21,7,21*,0,2,8,7,2
CCc1nc2ccccc2c(C(=O)OCC(=O)Nc2cccc(S(=O)(=O)N3CCOCC3)c2)c1C,8,22*,1,7,5,3,1
CCC(c1nnnn1Cc1ccccc1)N(Cc1ccco1)Cc1cc2cc(OC)ccc2[nH]c1=O (stereo not given),-86,-168,0,-109,-56,nt,nt
Cn1c(=O)c(C(=O)c2ccccc2)c(O)c2ccccc21,-1,5,0,-6,-1,nt,nt
C[C@H]1CN([C@@H](C)CO)C(=O)CCCn2nncc2CO[C@@H]1CN(C)Cc1cccc(C(=O)O)c1,-1,-2,0,1,-3,nt,nt
Cc1ccc2c(c1)-c1c(cnn1CC(=O)NCCc1cccc(F)c1)CO2,1,-11,0,3,3,nt,nt
CCCCc1c(-c2ccc(F)cc2F)ncn1CCc1ccccc1OC,-1,15,0,7,6,nt,nt
Cc1cc(C)n(C2CC(=O)N(c3ccc(Cl)c(Cl)c3)C2=O)n1 (stereo not given),-2,2,1,-6,-3,nt,nt
